Among the data in PubChem BioAssay (NCATS) are Potency values, retold here.

A short description of assay [1]: qHTS for Inhibitors of the Functional Ribonucleoprotein Complex (vRNP) of Lassa (LASV) Arenavirus: Viability assay - alamar blue signal for LASV Primary Screen (AID 1347083; calls by dose curve; tested in HEK293 reporter line; also: nearly all actives have a fitted effect of over 80% in size; also: potency is read from the fitted curve at half-maximal effect). For orientation: Quantitative high-throughput screening tests each substance at several concentrations.
Assay [2] is described as follows: qHTS for Inhibitors of the Functional Ribonucleoprotein Complex (vRNP) of Lymphocytic Choriomeningitis Arenaviruses (LCMV): Viability assay - alamar blue signal for LCMV Primary Screen (AID 1347085; calls by dose curve; tested in HEK293 reporter line; also: nearly all actives have a fitted effect of over 80% in size; also: potency is read from the fitted curve at half-maximal effect).
Assay [3] has as its target Nucleoprotein (Lymphocytic choriomeningitis virus (strain Armstrong)) (UniProt P09992). As to the kind of experiment: qHTS for Inhibitors of the Functional Ribonucleoprotein Complex (vRNP) of Lymphocytic Choriomeningitis Arenaviruses (LCMV): LCMV Primary Screen - GLuc reporter signal (AID 1347086). Also: series mostly up to about 57 µM; nearly all actives have a fitted effect of over 70% in size.

SMILES strings stand for the structures. Inconclusive results are not listed. The source made the active and inactive calls. Unless noted, calls follow the shape of the full dose curve.

Chain of Nucleoprotein (Lymphocytic choriomeningitis virus (strain Armstrong)) (P09992 whole entry, looked up): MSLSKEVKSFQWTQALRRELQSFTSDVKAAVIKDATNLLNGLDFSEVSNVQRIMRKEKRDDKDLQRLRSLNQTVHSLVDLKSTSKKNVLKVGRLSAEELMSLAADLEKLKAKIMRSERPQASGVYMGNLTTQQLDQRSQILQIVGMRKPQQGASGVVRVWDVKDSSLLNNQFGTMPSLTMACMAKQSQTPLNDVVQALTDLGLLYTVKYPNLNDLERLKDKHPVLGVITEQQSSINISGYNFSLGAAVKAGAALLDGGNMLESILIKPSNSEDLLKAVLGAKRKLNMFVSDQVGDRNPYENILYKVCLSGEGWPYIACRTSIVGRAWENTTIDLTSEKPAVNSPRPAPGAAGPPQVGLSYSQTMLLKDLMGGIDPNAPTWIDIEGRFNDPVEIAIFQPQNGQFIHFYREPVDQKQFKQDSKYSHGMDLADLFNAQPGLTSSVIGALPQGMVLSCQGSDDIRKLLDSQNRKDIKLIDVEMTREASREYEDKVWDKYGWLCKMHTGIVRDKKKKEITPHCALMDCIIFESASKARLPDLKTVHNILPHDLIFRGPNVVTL

For `O=C1CCc2cc(OCCCCc3nnnn3C3CCCCC3)ccc2N1`, the Potency entry in assay [1], in assay [2] and in assay [3] was “inactive” each time.

With `CN(C)CC/C=C1\c2ccccc2COc2ccccc21`, the Potency result in assay [1], in assay [2] and in assay [3] was “inactive” each time.

Turning to `NCCC(O)(P(=O)(O)O)P(=O)(O)O`, the Potency result in assay [1], in assay [2] and in assay [3] was “inactive” in each case.

Take `CC1=C(C(=O)O)N2C(=O)[C@@H](NC(=O)[C@H](N)c3ccc(O)cc3)[C@H]2SC1`: the Potency entry in assay [1], in assay [2] and in assay [3] was “inactive” each time.

Turning to `CC(=O)CCCCn1c(=O)c2c(ncn2C)n(C)c1=O`, the Potency entry in assay [1], in assay [2] and in assay [3] was “inactive” in each case.

Take `O=C(CCCN1CCC(O)(c2ccc(Cl)cc2)CC1)c1ccc(F)cc1`: the Potency result in assay [1], in assay [2] and in assay [3] was “inactive” throughout.

Turning to `CC1(C)NC(=O)N(c2ccc([N+](=O)[O-])c(C(F)(F)F)c2)C1=O`, the Potency result in assay [1], in assay [2] and in assay [3] was “inactive” each time.

`CN(N=O)C(=O)N[C@@H]1[C@@H](O)[C@H](O)[C@@H](CO)O[C@@H]1O`: the Potency result in assay [1], in assay [2] and in assay [3] was “inactive” in each case.

On to `Cc1ccc(-c2cc(C(F)(F)F)nn2-c2ccc(S(N)(=O)=O)cc2)cc1`, for which the Potency entry in assay [1], in assay [2] and in assay [3] was “inactive” each time.

Take `Cc1ccc(C)c(OCCCC(C)(C)C(=O)O)c1`: the Potency entry in assay [1], in assay [2] and in assay [3] was “inactive” each time.

For the compound `C[C@@H](c1ncncc1F)C(O)(Cn1cncn1)c1ccc(F)cc1F` (some centres undefined), the Potency result in assay [1], in assay [2] and in assay [3] was “inactive” each time.

In the case of `CN1CC(=O)N/C1=N/C(=O)Nc1cccc(Cl)c1`, the Potency result in assay [1], in assay [2] and in assay [3] was “inactive” each time.

Regarding `CCC(C)n1ncn(-c2ccc(N3CCN(c4ccc(OC[C@H]5CO[C@](Cn6cncn6)(c6ccc(Cl)cc6Cl)O5)cc4)CC3)cc2)c1=O` (some centres undefined), the Potency result in assay [1], in assay [2] and in assay [3] was “inactive” throughout.

Take `CC(C)(C)C(=O)OCOP(=O)(COCCn1cnc2c(N)ncnc21)OCOC(=O)C(C)(C)C`: the Potency entry in assay [1], in assay [2] and in assay [3] was “inactive” throughout.

For `CN(C)CC[C@@H](c1ccc(Br)cc1)c1ccccn1`, the Potency result in assay [1], in assay [2] and in assay [3] was “inactive” in each case.

On to `C[C@H]1O[C@H](O[C@H]2[C@H](O)[C@@H](O)[C@@H](O[C@H]3[C@H](O)[C@@H](O)[C@H](O)O[C@@H]3CO)O[C@@H]2CO)[C@H](O)[C@@H](O)[C@@H]1N[C@H]1C=C(CO)[C@@H](O)[C@H](O)[C@H]1O`, for which the Potency result in assay [1], in assay [2] and in assay [3] was “inactive” each time.

For `Cc1cccc(C)c1OCC(C)N` (centres undefined), the Potency result in assay [1], in assay [2] and in assay [3] was “inactive” each time.

On to `C[C@H]1[C@H](NC(=O)/C(=N/OC(C)(C)C(=O)O)c2csc(N)n2)C(=O)N1S(=O)(=O)O` (stereo in doubt), for which the Potency entry in assay [1], in assay [2] and in assay [3] was “inactive” in each case.

Regarding `Oc1ccc(C2CNCCc3c2cc(O)c(O)c3Cl)cc1` (centres undefined), the Potency result in assay [1], in assay [2] and in assay [3] was “inactive” throughout.

As for `CCOc1ccc2ccccc2c1C(=O)N[C@@H]1C(=O)N2[C@@H]1SC(C)(C)[C@@H]2C(=O)O`, the Potency entry in assay [1], in assay [2] and in assay [3] was “inactive” throughout.

As to `O=C1C(=O)c2ccccc2C(O)=C1C1CCC(c2ccc(Cl)cc2)CC1` (centres undefined), the Potency entry in assay [1], in assay [2] and in assay [3] was “inactive” throughout.

As for `CCCCc1nc(Cl)c(CO)n1Cc1ccc(-c2ccccc2-c2nn[nH]n2)cc1`, the Potency entry in assay [1], in assay [2] and in assay [3] was “inactive” each time.

On to `COc1cc(Cc2cnc(N)nc2N)cc(OC)c1OC`, for which the Potency entry in assay [1], in assay [2] and in assay [3] was “inactive” throughout.

For the compound `COc1cc(C(=O)NCc2ccc(OCCN(C)C)cc2)cc(OC)c1OC`, the Potency result in assay [1], in assay [2] and in assay [3] was “inactive” throughout.

Take `Cc1c(OCC(F)(F)F)ccnc1CS(=O)c1nc2ccccc2[nH]1` (centres undefined): the Potency entry in assay [1], in assay [2] and in assay [3] was “inactive” throughout.

`COC(=O)[C@H]1[C@H]2C[C@@H]3c4[nH]c5cc(OC)ccc5c4CCN3C[C@H]2C[C@@H](OC(=O)c2cc(OC)c(OC)c(OC)c2)[C@@H]1OC`: the Potency result in assay [1], in assay [2] and in assay [3] was “inactive” each time.

For the compound `COc1cc2c(cc1OC)C(=O)C(CC1CCN(Cc3ccccc3)CC1)C2` (centres undefined), the Potency result in assay [1], in assay [2] and in assay [3] was “inactive” in each case.

As for `CCCCNC(=O)NS(=O)(=O)c1ccc(C)cc1`, the Potency result in assay [1], in assay [2] and in assay [3] was “inactive” each time.

Consider `COc1cc2c(cc1OC)[C@@H]1CC(=O)[C@@H](CC(C)C)CN1CC2`, for which the Potency result in assay [1], in assay [2] and in assay [3] was “inactive” throughout.

Regarding `CCCN(CCc1cccs1)[C@H]1CCc2c(O)cccc2C1`, the Potency result in assay [1], in assay [2] and in assay [3] was “inactive” each time.

Take `CO[C@@H](C(=O)N1Cc2[nH]nc(NC(=O)c3ccc(N4CCN(C)CC4)cc3)c2C1)c1ccccc1`: the Potency was 4.85 µM (active) in assay [1] and 6.85 µM (active) in assay [2]. The Potency result in assay [3] is “inactive”.

`O=C(O)CCNC(=O)c1ccc(N=Nc2ccc(O)c(C(=O)O)c2)cc1`: the Potency result in assay [1], in assay [2] and in assay [3] was “inactive” in each case.

Regarding `CC1(C)S[C@@H]2[C@H](NC(=O)Cc3ccccc3)C(=O)N2[C@H]1C(=O)O` (tested in a mixture with another compound), the Potency result in assay [1], in assay [2] and in assay [3] was “inactive” each time.
